RORgamma inh: blocks mouse ROR gamma transcriptional activity. AID 2551. Drosophila S2 Gal4-RORgamma UAS-luciferase reporter, 20 h. hit rate 5.4% among 310,000. Potency, µM (titrated, usually from 53.6 µM), hits mostly inhibitors. P51450; also: nearly all actives have a fitted effect of over 60% in size
Target sequence (P51450 whole entry, looked up, the tested form may be a part): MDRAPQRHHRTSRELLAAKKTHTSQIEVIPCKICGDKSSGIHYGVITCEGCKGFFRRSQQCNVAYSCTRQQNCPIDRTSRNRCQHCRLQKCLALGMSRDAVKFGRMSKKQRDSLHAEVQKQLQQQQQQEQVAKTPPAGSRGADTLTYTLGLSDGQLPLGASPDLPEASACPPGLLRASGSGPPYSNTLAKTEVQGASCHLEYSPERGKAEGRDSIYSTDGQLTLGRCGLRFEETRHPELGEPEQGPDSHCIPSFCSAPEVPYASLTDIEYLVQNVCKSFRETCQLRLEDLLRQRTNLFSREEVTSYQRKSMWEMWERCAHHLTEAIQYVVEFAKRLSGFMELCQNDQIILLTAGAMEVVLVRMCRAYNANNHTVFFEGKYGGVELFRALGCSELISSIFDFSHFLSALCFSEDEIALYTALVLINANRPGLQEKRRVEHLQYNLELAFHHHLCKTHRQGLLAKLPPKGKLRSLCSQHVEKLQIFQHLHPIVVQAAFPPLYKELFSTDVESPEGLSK
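Luciferase reporter read in Schneider cells carrying Gal4-RORγ (mouse) and UAS-Photinus luciferase; cells given compound 1 h before 700 uM copper sulfate induction, then incubated 20 h at ambient temperature.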
Luc counter: Kinase-Glo luciferase inhibition (counter-screen); AID 1379; Potency, µM (titrated, usually from 38.3 µM), most hits filed as inhibitors; hit rate 0.28% among 200,000; Kinase-Glo luciferase, ATP luminescence, 8 min; also: nearly all actives have a fitted effect of over 60% in size
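Inhibition of Kinase-Glo luciferase light generation was assessed at 10 uM ATP in pH 7.2 imidazole buffer, with luminescence measured after eight minutes at ambient temperature.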
VP16 counter: counter-screen for ROR gamma inhibitors: Gal4-VP16 reporter; Drosophila S2 Gal4-VP16 UAS-luciferase, luminescence, 20 h; Potency, µM (top dose mostly 53.6 µM), usual class: inhibitors; hit rate 3.5% among 310,000; AID 2546;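 also: Gal4-VP16 expression switched on by copper sulfate through the metallothionein promoter; nearly all actives have a fitted effect of over 50% in size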
Each line names hits and unclear results; the compound was inactive in the other large screens. An excerpt weighted towards active compounds, which were near 6.2% of everything screened. Calls follow the shape of the dose curve; as a rule, active = well fitted curve in the direction sought with a large enough effect; inconclusive = small, poorly fitted or top-dose-only effect, or another doubt; inactive = no such curve, though single readings can be large; an effect the other way counts as inactive or inconclusive.

CCc1[nH]nc(C(=O)NC2CCCc3c2cnn3-c2cc(C)cc(C)c2)c1C (stereo not given)	none (no result: Luc counter)
NC(=S)N/N=C/c1ccc(-c2ccccc2)o1	RORgamma inh 1.41µM, VP16 counter 5.01µM
COc1ccc(Br)cc1/C=N/NC(=O)c1cc(OC)c(OC)c(OC)c1	RORgamma inh inconclusive
CCOC(=O)c1nnn(CC(=O)N2N=C(c3cc(C)ccc3C)CC2c2ccc(OC)cc2)c1C(=O)OCC (stereo not given)	none
O=C(NC1CCCC1)C1CCCN(S(=O)(=O)c2ccc(F)cc2)C1 (stereo not given)	none (no result: Luc counter)
O=C(c1coc(=O)c(Br)c1)N1CCCc2ccccc21	VP16 counter inconclusive
Cc1sc2nc(CN3CCOCC3)nc(NS(=O)(=O)c3ccccc3)c2c1C	none
c1ccc2[nH]c(CSc3nc4ccccc4o3)nc2c1	RORgamma inh 2µM, VP16 counter inconclusive
O=C(NNc1ccccc1F)c1ccccc1	none (no result: Luc counter)
S=c1[nH]ncn1/N=C/c1ccccc1	RORgamma inh inconclusive, VP16 counter inconclusive
CC(NC(=O)c1cc([N+](=O)[O-])cc([N+](=O)[O-])c1)C1CC2CCC1C2 (stereo not given)	none (no result: Luc counter)
COc1ccc(-c2cn3cccc(C)c3n2)cc1Br	none
CN1c2ccccc2-c2nc3ccccc3n2C1c1cccs1 (stereo not given)	RORgamma inh 4.5µM
O=C(NNc1nc2ccccc2nc1C(F)(F)F)c1ccccc1	RORgamma inh 7.9µM, VP16 counter 16µM
COc1ccc(NC(=O)CN2CCN(CC(=O)Nc3ccccc3F)CC2)c(OC)c1	RORgamma inh inconclusive, VP16 counter inconclusive
CCCCN(CCCC)Cc1ccc(C(=O)NNC(=O)Nc2ccc(F)cc2)o1	none
COc1ccc(/C=N/Nc2nc3ccccc3o2)cc1O	RORgamma inh 11µM, VP16 counter inconclusive
COc1cc(C2CC(c3cccs3)=NN2C(=O)CCl)ccc1OC(F)F (stereo not given)	RORgamma inh inconclusive, VP16 counter 16µM (no result: Luc counter)
COc1nc2ccccc2c(=O)n1OCC(C)C	none
CCCCc1cc(=O)oc2cc(C)cc(OCC(=O)N3CCC(C(=O)O)(c4ccccc4)CC3)c12	RORgamma inh inconclusive (no result: Luc counter)
CCN1C(=O)c2cccc3c(S(=O)(=O)Nc4ccc(OC)cc4OC)ccc1c23	RORgamma inh inconclusive, VP16 counter 18µM
COC(=O)c1ccc(NC(=O)Nc2ccc(OC)cc2)cc1	none
O=C(N/N=C/c1ccccc1)c1[nH]ncc1Br	Luc counter 6.3µM
CN1/C(=C\C(=O)c2cccs2)Sc2ccccc21	RORgamma inh inconclusive (no result: Luc counter)
CCCCn1c(-c2cc(Cl)ccc2OC)n[nH]c1=S	RORgamma inh 3.2µM, VP16 counter 10µM
COC(=O)CCC(=O)Nc1ccc(Cl)c(Cl)c1	none
C/C(=N\NC(=O)c1cccc(N/N=C(\C)c2cc(O)ccc2O)c1)c1cc(O)ccc1O	RORgamma inh 6.3µM, VP16 counter inconclusive
COc1cc(-c2noc(C)c2/C=C/c2ccc(OC(C)=O)cc2)cc(OC)c1OC	none (no result: Luc counter)
C=CCc1cccc(/C=N/NC(=O)C(C)Nc2ccc(C)cc2)c1O (stereo not given)	RORgamma inh 0.562µM, VP16 counter 2.82µM
CCOC(=O)c1cc(C(=O)NC(C)c2ccccc2)c(=O)[nH]c1C (stereo not given)	none (no result: Luc counter)
COC(C(=O)N/N=C(\C)CC(=O)Nc1ccc(Cl)cc1C)c1ccccc1 (stereo not given)	none
COc1ccccc1Nc1c2c(nc3ccccc13)CCC2	none (no result: Luc counter)
COc1ccc(Oc2ncc3ncc(=O)n(Cc4cccs4)c3n2)cc1	none
COc1cccc(C2CC3(CC(C)(C)NC(=S)N3)Oc3cc(O)ccc32)c1 (stereo not given)	none
CN1CCC(=O)N(C(CSc2ccc(Br)cc2)c2ccccc2)CC1 (stereo not given)	none (no result: Luc counter)
C/C(=N\NC(=O)c1c[nH]c2ccccc12)c1ccc(C)o1	none
O=C1CCCC2=C1C(c1cccs1)n1ncnc1N2 (stereo not given)	none
CCCCCCCCCCCCCCCC[n+]1ccc(/C=N/O)cc1	RORgamma inh inconclusive, VP16 counter 7.08µM
CC(C)=CCC/C(C)=C/CC/C(C)=C/CC/C(C)=C/C(=O)O	none (no result: Luc counter)
Cc1nnc(NC(=O)c2ccc(S(=O)(=O)N(C)Cc3ccccc3)cc2)o1	RORgamma inh 0.199µM, VP16 counter 0.562µM
Cc1ccccc1-c1ccc2ncnc(N3CCNCC3)c2c1	none (no result: Luc counter)
C/C(=N\NC(=O)Cc1c(C)[nH][nH]c1=O)c1ccc2ccccc2c1	none
C/C(=N\NC(=O)c1cccc(N/N=C(\C)c2ccco2)c1)c1ccco1	none
O=C(CCSc1ccc(Cl)cc1)c1ccco1	RORgamma inh 11µM, VP16 counter inconclusive (no result: Luc counter)
O=[N+]([O-])c1ccc(C[n+]2cccc3c4ccccc4ccc32)cc1	none
CCCCCCCC1=Cc2ccccc2C(CC(=O)c2ccccc2)N1C(=O)OC (stereo not given)	none (no result: RORgamma inh, VP16 counter)
CC(=O)N1c2ccccc2-c2nc3ccccc3n2C1C (stereo not given)	none (no result: Luc counter)
Cc1cccc(NC(=S)N=Nc2c(O)n(C)c3ccc(S(=O)(=O)N4CCOCC4)cc23)c1	RORgamma inh 0.13µM, VP16 counter 0.71µM
CCOC(=O)N1CCC(N2C(=O)c3ccccc3C2Nc2ccc(S(=O)(=O)N3CCCCC3)cc2)CC1 (stereo not given)	none
CC(C(=O)O)c1ccc2c(c1)Cc1cccnc1O2 (stereo not given)	none (no result: Luc counter)
COc1ccc(/C=N/Nc2nc(N3CCCC3)nc(N3CCCC3)n2)c(OC)c1OC	RORgamma inh 7.94µM
CCc1ccc(NC(=O)Cn2cc([N+](=O)[O-])nc2C)cc1	none (no result: Luc counter)
COc1cccc(C2C=C(c3cccs3)Nc3ncnn32)c1OC (stereo not given)	RORgamma inh 11µM, VP16 counter inconclusive
COc1cc(/C=N/NC(=O)c2ccoc2C)cc(OC)c1O	none
C/C(=N/NC(=O)c1ccc(C)s1)c1cccnc1	none (no result: Luc counter)
O=C(CCCOc1ccc(Cl)cc1Cl)N/N=C/c1ccccc1O	RORgamma inh 8.9µM
COc1cccc(/C(C)=N/N=C(\C)c2cccc(OC)c2)c1	RORgamma inh inconclusive (no result: Luc counter)
CCn1c(CCCOc2ccc(Cl)cc2Cl)n[nH]c1=S	RORgamma inh 2.8µM, VP16 counter 3.2µM
CC1CCN(C(=O)CNC(=O)CNC(=O)Cc2ccccc2)CC1	none (no result: Luc counter)
Cc1ccc(O)c(-c2cc(-c3cccc(F)c3)n[nH]2)c1	RORgamma inh inconclusive, VP16 counter inconclusive
Cc1ccc(/C=C2/NC(=O)N(c3ccccc3)C2=O)o1	VP16 counter inconclusive
NC(=S)N/N=C/c1ccc(/C=N/NC(N)=S)cc1	none (no result: Luc counter)
CC(CCC(=O)O)C1CCC2C3CC[C@H]4CC(O)CC[C@@]4(C)C3CC(O)[C@]12C (stereo not given in full)	none
NC(=O)CC(NC(=O)c1ccccc1)c1ccc(N2CCC(N3CCCC3)CC2)c([N+](=O)[O-])c1 (stereo not given)	none (no result: Luc counter)
Cc1[nH]nc2c1C(CCc1ccccc1)C(C#N)=C(N)O2 (stereo not given)	none
O=C(CCCn1c(SCC(=O)c2ccc(O)c(O)c2)nc2ccccc2c1=O)NCC1CCCO1 (stereo not given)	none
C=CCNC(=O)N[C@@H](Cc1ccccc1)C(=O)OC	none (no result: Luc counter)

Bioassay records: PubChem, National Center for Advancing Translational Sciences (NCATS)
